# Screening results from PubChem BioAssay.
# G9a block: blocks human histone lysine methyltransferase G9a. Q96KQ7. G9a H3K9 monomethylation, AlphaScreen, 2 h. Potency, µM (series often up to 102 µM), without a hit: at the top dose activity, negative = inhibition, usual class: inhibitors. 350,000 tested, 8.8% active; also: potency is read from the fitted curve at half-maximal effect; nearly all actives have a fitted effect of over 75% in size
# Target sequence (Q96KQ7 913-1193 limits assumed): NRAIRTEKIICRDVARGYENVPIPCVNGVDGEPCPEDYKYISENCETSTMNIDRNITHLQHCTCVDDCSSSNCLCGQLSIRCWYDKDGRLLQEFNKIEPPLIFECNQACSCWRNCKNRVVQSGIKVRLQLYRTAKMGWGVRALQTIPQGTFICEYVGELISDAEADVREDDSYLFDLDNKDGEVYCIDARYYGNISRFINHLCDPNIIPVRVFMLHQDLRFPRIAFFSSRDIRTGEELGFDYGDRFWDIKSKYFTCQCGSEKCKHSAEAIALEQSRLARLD
#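 Chemiluminescent proximity detection of H3K9 monomethylation, read after 10 min bead incubation in the dark. Reaction: 20 nM G9a, 500 nM biotin-H3K9 peptide, 20 uM SAM cofactor, 2 h, room temperature, following 15 min enzyme-compound preincubation.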
# Tau FP inhib: tau fibrillization inhibition (FP); K18 P301L tau heparin fibrillization, Alexa594 FP, 6 h; Potency, µM (doses to about 57.7 µM), without a hit: at the highest dose activity, negative = inhibition, most hits filed as inhibitors; 280,000 tested, 0.39% active; AID 1468; also: potency is read from the fitted curve at half-maximal effect; nearly all actives have a fitted effect of over 55% in size
# Target sequence (P10636 561-689 P618L limits assumed): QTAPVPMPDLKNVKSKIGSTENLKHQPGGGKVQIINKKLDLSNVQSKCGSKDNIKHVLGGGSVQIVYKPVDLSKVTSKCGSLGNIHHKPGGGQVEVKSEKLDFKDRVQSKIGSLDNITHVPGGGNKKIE
#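 Steps: dispense K18 P301L tau (15 uM plus 0.24 uM Alexa 594 tracer, final) in pH 7 sodium acetate; add compound; add heparin (20 uM final); incubate 6 hr, 37 C; add ThT (30 uM final); after 1 hr ambient, read FP.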
# Sfp inh: inhibitors of Bacillus subtilis Sfp phosphopantetheinyl transferase. Biochemical Sfp PPTase activity, qHTS. AID 1490. 310,000 tested, 3.5% active. Q9F4F7. Potency, µM, for the others: largest response in the series, negative = inhibition, hits mostly inhibitors;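 also: the enzyme is Sfp with the accession as filed and its product quenches rhodamine fluorescence; potency is read from the fitted curve at half-maximal effect; 0% = enzyme reaction without inhibitor and -100% = no enzyme wells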
#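 Sfp 15 nM + cpd, 15 min RT; start w/ rhodamine-CoA 5 uM, BHQ-2-YbbR 12.5 uM (final); 50 mM Hepes pH 7.6, 10 mM MgCl2, 0.01% NP-40, 0.01% BSA; read 525/598 nm at 0 and 30 min.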
# Tau fibril ThT: blocks human tau fibril formation measured by thioflavin T | 270,000 tested, 2.1% active | Potency, µM (highest dose often 57.4 µM), for inactives: top-dose activity, negative = inhibition, hits mostly inhibitors | recombinant tau K18 P301L, heparin-induced fibrillization, ThT fluorescence | P10636 | AID 1460; also: potency is read from the fitted curve at half-maximal effect; nearly all actives have a fitted effect of over 55% in size
#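 Heparin-induced fibrillization of the P301L-mutant K18 repeat-domain fragment of human tau was followed by ThT binding in quantitative high-throughput format.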
# Tau fluor counter: counter-screen for tau fibril formation inhibitors; tau K18 P301L (four-repeat tau fragment) Alexa594 fluorescence, heparin fibrillization; Potency, µM (series often up to 57.7 µM), inactives show at the highest dose activity change, negative = decrease; 280,000 tested, 0.93% active; also: potency is read from the fitted curve at half-maximal effect; nearly all actives have a fitted effect of over 55% in size
#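 Human K18 P301L tau (15 uM unlabeled plus 0.24 uM Alexa 594-labeled, final) in 100 mM sodium acetate pH 7 was mixed with compound and 20 uM heparin and incubated 6 hr at 37 C.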
# Coupling enz: coupling enzyme interference in Giardia aldolase counter-screen | AID 2472 | coupling enzyme system counterscreen, AmpLite Red fluorescence | 290,000 tested, 0.67% active | activity change, negative = inhibition, % at 58.2 µM, hits read low; in the data active = activity change below about -30%
#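 Coupling enzymes only (glyceraldehyde-3-phosphate) + compound, at 57.5 uM final, 10 min RT; add substrate/coupling/AmpLite Red mix, 20 min RT; fluorescence ex 525/em 598 nm. Actives flag coupling-system interference.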
# Active calls of the source: *; ? = inconclusive; . = not tested or not shown; [ ] = another dose, or the depositor's remark. Sampled rows, rich in hits. Any-hit rate of the full collection: about 11%. Unless noted, calls follow the shape of the dose curve; as a rule, active = well fitted curve in the direction sought with a large enough effect; inconclusive = small, poorly fitted or top-dose-only effect, or another doubt; inactive = no such curve, though single readings can be large; an effect the other way counts as inactive or inconclusive. Unless noted, % is scaled to controls: 0 for no effect and ±100 for the full control effect.
SMILES,G9a block,Tau FP inhib,Sfp inh,Tau fibril ThT,Tau fluor counter,Coupling enz
O=C(Nc1nncs1)c1ccc2c(c1)OCO2,50.1µM*,.,21.1%,.,.,0.5
Cc1[nH]c2ccccc2c1C1C(c2ccccc2)=NN=C(C(C)C)N1O (centres undefined),6.31µM*,10.5%,-0.6%,10.8%,10.7%,2.5
COc1ccc(CCNC(=O)c2cnc3ccc(C)cn3c2=O)cc1OC,0.7%[59 µM],2.3%,.,3.4%,6.7%,.
CCN1CCN(C(=S)c2ccc(OCC(=O)NCc3ccccc3)cc2)CC1,10µM*,-8.3%,22.4µM*,-6.5%,-10.1%,1.5
CC(C)Cn1c(N)c(S(=O)(=O)c2cccs2)c2nc3ccccc3nc21,-32.1%[12.7 µM],-11.4%,-4.8%,-28.7%,-28.7%,-31.2*
CC(C)=CCC/C(C)=C/C(N)=O,17.8%,0.1%,?,1.5%,2.9%,-0.2
COc1ccc(S(=O)(=O)N2CCCCCC2)cc1NC(=O)CN1C(=O)NC(C)(c2ccccc2)C1=O (centres undefined),15.8µM*,.,.,.,.,.
CC1=C(C)CS(=O)N(S(=O)(=O)c2ccccc2)C1 (centres undefined),8.91µM*,?,14.1µM*,?,-3.7%,-0.4
Cc1ccc(N2CC(C(=O)Nc3nnc(SCC(=O)NCC4CCCO4)s3)CC2=O)cc1C (centres undefined),39.8µM*,.,-9.4%,.,.,.
CCC1CN(C(=O)N2CCC(C(=O)NCc3ccco3)CC2)c2ccccc2O1 (centres undefined),16.1%,?,23.2%,16.5%,3.55µM*[quencher],.
Cc1c(C)c(C)c(CO/N=C/c2cccs2)c(C)c1C,-2.3%,-0.2%,-13.1%,-13.0%,-17.5%,3.2
CC(C)(c1ccccc1)c1ccc(OCC(O)CNC2CCN(Cc3ccccc3)CC2)cc1 (centres undefined),39.8µM*,-5.2%,79.4µM*,?,-11.0%,-3.8
COc1ccc(C2C(C(=O)c3sc(C)nc3C)=C(O)C(=O)N2CCN2CCOCC2)cc1 (centres undefined),?,-2.0%,-14.1%,9.0%,2.5%,-0.6
Oc1ccc(N2CCN(Cc3ccc(OCCCN4CCCCC4)cc3)CC2)cc1,10µM*,-9.0%,?,?,-9.9%,-20.4
COC(=O)[C@H](C)[C@H](CC(C)C)NC(=O)[C@H](C)[C@H](CC(C)C)NC(=O)c1ccccn1,.,.,15.6%,.,.,0.3
CO[C@@H]1COC(=O)[C@H](C)NC(=O)[C@@H](C)COC(=O)CCC[C@H]1C,.,-6.9%[11.6 µM],12.1%,-7.5%[11.5 µM],-13.1%[11.6 µM],2.2
Cc1ccccc1CN1CCNC(=O)C1CC(=O)NCCN1CCCCC1=O (centres undefined),79.4µM*,.,14.0%,.,.,.
CCn1cc(-c2n[nH]c(=S)n2-c2ccc(C)cc2Br)c(=O)c2ccc(C)nc21,10µM*,-2.7%,6.4%,-15.9%,-8.9%,0.9
C=CCSc1nnc(NC(=O)c2cn(CC)c3nc(C)ccc3c2=O)s1,15.5%[12.7 µM],3.3%,10.3%,-8.7%,-0.8%,-0.1
CC(CNc1ccccc1O)C(=O)O (centres undefined),15.8µM*,?,50.1µM*,28.2µM*,?,-10.9
CCN1CCN(CCNC(=O)Nc2ccc([N+](=O)[O-])cc2)CC1,-41.6%,-2.6%,-0.2%,-9.6%,-15.0%,-1.7
CCCCC1OC23CCCCC2C(C#N)(C(=N)O3)C1(C#N)C#N (centres undefined),?,-3.7%,20.2%,?,-8.1%,-4.0
CCOc1ccc(C(=O)NCC(=O)Nc2ccc3c(c2)OCO3)cc1OCC,50.1µM*,.,.,.,.,.
O=C(O)Cn1cc(/C=c2/sc3nc4ccccc4n3c2=O)c2ccccc21,50.1µM*,?,-23.2%,?,-20.3%,-0.9
Cc1cc([N+](=O)[O-])ccc1NCc1ccccc1,.,-6.2%,3.9%,?,-21.8%,1.1
SMILES,G9a block,Tau FP inhib,Sfp inh,Tau fibril ThT,Tau fluor counter,Coupling enz
CN(C)c1ccc(CNc2nc(-c3ccco3)nn2S(=O)(=O)c2ccc3ccccc3c2)cc1,7.94µM*,6.4%,.,-10.1%,?,.
Cc1ccc(S(=O)(=O)NCC(=O)N(CC2CCCO2)C(C(=O)NC2CCCCC2)C(C)C)cc1 (centres undefined),13.9%,.,15.2%,.,.,-0.9
O=C(NCCN1CCCCC1)/C(=C/c1ccco1)NC(=O)c1ccccc1,28.1%,.,11.4%,.,.,-1.1
COc1ccc(/C=C2\CCc3ccccc3C2=O)cc1O,79.4µM*,.,-8.0%,.,.,1.7
O=C(Cc1ccccc1)NNc1ccc2ccccc2c1,?,10.0%,17.5%,-5.9%,-5.4%,0.0
Cc1ccc2nc(NC(=O)c3ccc(N4C(=O)CCC4=O)cc3)sc2c1,11.2µM*,-0.3%,0.0%,3.8%,5.0%,9.2
CSc1nnc(C)c(/C=C/NOCc2cccc(F)c2)n1,22.4µM*,0.3%,-9.1%,10.0%,-0.8%,-0.8
COc1ccccc1C(=O)Nc1nc(-c2cccs2)c(NC(C)=O)s1,?,?,-18.2%,-18.3%,-25.7%,0.7
CCCc1[nH]nc2c1C(c1cccnc1)C(C#N)=C(N)O2 (centres undefined),-31.8%,?,4.5%,17.8µM*,?,3.2
Nc1nc2c(s1)CC(c1ccccc1)CC2 (centres undefined),50.1µM*,3.4%,1.9%,?,?,3.5
C[n+]1ccccc1C1CCCC/C1=N\NC(N)=S (centres undefined),15.8µM*,2.8%,-5.6%,-6.2%,-6.4%,-1.3
O=C1C2C3C=CC(C3)C2C(=O)N1CCN1CCN(Cc2ccc([N+](=O)[O-])cc2)CC1 (centres undefined),-4.2%,-5.8%,4.9%,-4.3%,-2.9%,0.4
COc1ccc(NCC(=O)N/N=C/C=C/c2ccccc2[N+](=O)[O-])cc1,11.2µM*,9.7%,0.4%,?,-27.3%,0.5
O=C(NC(=S)Nc1ccc(CN2CCOCC2)cc1)c1ccc([N+](=O)[O-])cc1,?,5.2%,50.1µM*,?,-11.9%,0.2
Cc1ccc(NC(=S)NC(=O)C2CCC2)cc1C,-6.8%,.,7.8%,.,.,-0.4
COc1ccc(CN2CCN(CCCc3ccccc3)C(CCO)C2)c(OC)c1 (centres undefined),11.6%,.,-0.6%,.,.,1.5
COc1ccc(/C(C)=N/N2CCCCC2)c(O)c1,8.2%,.,7.4%,.,.,-0.1
CCOc1ccc(NC(=O)c2cc(S(=O)(=O)N3CCCCCC3)cn2C)cc1,3.1%[59 µM],-5.2%,.,3.7%,-3.8%,.
CCc1ccc(NC(=O)CSc2nnc(-c3ccccn3)n2C)cc1,4.5%,4.5%,14.5%,-15.8%,-5.5%,-0.2
CCOC(=O)C1CCN(S(=O)(=O)c2ccc3c(c2)CCN3C(=O)C2CCC2)CC1,.,.,11.4%,.,.,.
Cc1c(C(=O)N(C)C)c2cc(Cl)ccc2n1O,?,-5.8%,3.2%,-11.9%,-4.4%,0.4
O=C(c1cccnc1)N1CCN(C(=O)c2cccc(Cl)c2)CC1,.,.,6.7%,.,.,7.3
C=CCn1c(SCCN2CCOCC2)nc2c1c(=O)[nH]c(=O)n2C,-34.2%[12.7 µM],-12.5%,-6.5%,-10.8%,-12.2%,3.2
